The text below walks through data of PubChem BioAssay AID1865 (National Center for Advancing Translational Sciences (NCATS), 2009).

Where “and” joins values, the source holds several entries; their conditions need not be identical. Equal values may be shown once. Out of some 280,000 compounds screened, about 540 (0.19%) were called active. Entries that show only a call come without a potency. Inconclusive results (about 2%) are left out. Calls follow the shape of the dose curve; as a rule, active = well fitted activation curve with a large enough effect; inconclusive = small, poorly fitted or top-dose-only effect; inactive = flat fitted curve, though single readings scatter. This excerpt belongs to a sample that is enriched for actives. More than one record can exist for a structure, and the calls need not agree.
Potency is read from the fitted curve at half-maximal effect.

This assay can be described thus: Quantitative High-Throughput Screen for Regulators of Epigenetic Control. Also: nearly all actives have a fitted effect of over 60% in size. The conditions noted are these: murine LDR cells, GFP reporter derepression, 30 h; series mostly up to 53.9 µM. The source says:
NIH Molecular Libraries Screening Centers Network [MLPCN] NIH Chemical Genomics Center [NCGC] MLSCN Grant: 1 X01 MH079860-01 Assay Provider: Elisabeth D. Martinez, University of Texas SW Medical Center NCGC Assay Overview: The Locus Derepression (LDR) assay detects the derepression or induction of a GFP reporter that is stably integrated in a genomic region of murine cells that is presumably silenced. Transcription of the GFP reporter is controlled by a CMV promoter, which normally is constitutively active. However, this cell line, termed LDR, was selected for lack of constitutive production of GFP. GFP production can be induced by incubating the cells with histone deacetylase or DNA methyltransferase inhibitors (Martinez et al., 2006). Compounds that derepress or induce this reporter locus are identified by enumerating GFP positive cells using a laser-scanning microplate cytometer (Auld et al., 2006). This assay was screened against the MLSMR earlier (AID 597; (Johnson et al., 2008) and has been rescreened here against the expanded collection.
NCGC Assay Protocol Summary: Three hundred LDR cells in 5 uL per well were dispensed into black, clear-bottom 1536-well plates. Twenty-three nL compound was transferred to the assay plate and cells were incubated 30 hours at 37 C. Medium was removed, cells were washed two times with PBS, and GFP-positive cells were enumerated as fluorescent objects between the sizes of 20 to 120 um width and depth using an Acumen Explorer. References Auld, DS, Johnson, RL, Zhang, YQ, Veith, H, Jadhav, A, Yasgar, A, Simeonov, A, Zheng, W, Martinez, ED, Westwick, JK, Austin, CP, Inglese, J (2006). Fluorescent protein-based cellular assays analyzed by laser-scanning microplate cytometry in 1536-well plate format. Methods Enzymol 414: 566-89. Johnson, RL, Huang, W, Jadhav, A, Austin, CP, Inglese, J, Martinez, ED (2008). A quantitative high-throughput screen identifies potential epigenetic modulators of gene expression. Anal Biochem 375: 237-48. Martinez, ED, Dull, AB, Beutler, JA, Hager, GL (2006). High-content fluorescence-based screening for epigenetic modulators. Methods Enzymol 414: 21-36.
As for `N#CC(C#N)=Cc1cc(O)c(O)c([N+](=O)[O-])c1`, the Potency result was “inactive and 17.8 µM (active)”.

As to `C[C@]12CC[C@H](O)C[C@@H]1CC[C@H]1[C@H]2CC[C@]2(C)C(=O)CC[C@@H]12`, the Potency result is “inactive”.

As for `COc1ccccc1-c1[se]c2ccccc2c1I`, the Potency result is “inactive”.

Consider `CCCCCCCCc1[se]c2ccccc2c1Br`, for which the Potency entry was “inactive”.

Take `CCCn1c(C(=O)c2ccccc2OC)nc2ccccc21`: the Potency result was “inactive”.

For `NC[C@H](O)c1ccc(O)cc1`, the Potency result was “inactive”.

Regarding `Fc1ccc(C(OCCN2CCN(C/C=C\c3ccccc3)CC2)c2ccc(F)cc2)cc1`, the Potency result was “inactive”.

Regarding `CC(=O)c1c(O)c(C)c(O)c(Cc2c(O)c3c(c(C(=O)/C=C\c4ccccc4)c2O)OC(C)(C)C=C3)c1O`, the Potency entry is “inactive”.

As for `CN[C@@H]1C[C@H]2O[C@@](C)([C@@H]1OC)n1c3ccccc3c3c4c(c5c6ccccc6n2c5c31)C(=O)NC4`, the Potency result is “inactive”.

In the case of `CCOc1ccc(CNC(=O)c2cccc(Nc3nc4ccccc4n4nnnc34)c2)cc1OC`, the Potency was 20 µM (active).

As to `CC(C)(Cc1c[nH]c2ccc(Cl)cc12)NCCOc1ccccc1OCC1CC1`, the Potency result is “inactive”.

For the molecule `CC1=CC(=Cc2sc3ccccc3[n+]2C)C=C(C)O1`, the Potency was 11.2 µM (active).

With `C[C@@]12CC[C@H]3[C@@H](CC[C@]4(O)C[C@H](O)CC[C@@]34C=O)[C@]1(O)CC[C@@H]2C1=CC(=O)OC1`, the Potency result is “inactive”.

Take `COc1cc(Cn2c(N)c(C(=O)NCc3ccco3)c3nc4ccccc4nc32)cc(OC)c1OC`: the Potency result was “inactive”.

`CC(C)(O)c1[se]c2ccccc2c1I`: the Potency result was “inactive”.
